Activity calls are given as the source filed them. Calls follow the shape of the full dose curve.
Settings: Ebola virus entry reporter assay, ratio channel

Compound | AC50 | outcome
CC[C@]1(O)C[C@@H]2CN(CCc3c([nH]c4ccccc34)[C@@](C(=O)OC)(c3cc4c(cc3OC)N(C)[C@H]3[C@@](O)(C(=O)OC)[C@H](OC(C)=O)[C@]5(CC)C=CCN6CC[C@]43[C@@H]65)C2)C1 | 122 nM (active) | –
CN1[C@@H]2CC[C@H]1CC(OC(c1ccccc1)c1ccccc1)C2 (some centres undefined) | 3850 nM (active) | –
CC[C@H]1OC(=O)[C@H](C)[C@@H](O[C@H]2C[C@@](C)(OC)[C@@H](O)[C@H](C)O2)[C@H](C)[C@@H](O[C@@H]2O[C@H](C)C[C@H](N(C)C)[C@@H]2O)[C@](C)(O)C[C@@H](C)CN(C)[C@H](C)[C@@H](O)[C@]1(C)O | 3060 nM (active) | –
COC(=O)Nc1nc2ccc(C(=O)c3cccs3)cc2[nH]1 | 544 nM (active) | –
C[C@@H]1O[C@@H](O[C@H]2CC[C@@]3(C)[C@H](CC[C@@H]4[C@H]3C[C@@H](O)[C@]3(C)[C@@H](C5=CC(=O)OC5)CC[C@]43O)C2)C[C@H](O)[C@@H]1O[C@H]1C[C@H](O)[C@H](O[C@H]2C[C@H](O)[C@@H](O)[C@@H](C)O2)[C@H](C)O1 (stereo in doubt) | 1400 nM (active) | –
CCN(CC)CCNC(=O)c1c(C)[nH]c(/C=C2\C(=O)Nc3ccc(F)cc32)c1C | 1530 nM (active) | –
CN1CCN(CCCN2c3ccccc3Sc3ccc(C(F)(F)F)cc32)CC1 | 2730 nM (active) | –
CO[C@H]1C[C@@H]2CC[C@@H](C)[C@@](O)(O2)C(=O)C(=O)N2CCCC[C@@H]2C(=O)O[C@H]([C@H](C)C[C@@H]2CC[C@H](OCCO)[C@H](OC)C2)CC(=O)[C@H](C)C=C(C)[C@@H](O)[C@@H](OC)C(=O)[C@H](C)C[C@H](C)C=CC=CC=C1C | – | inactive
COC1=CC(=O)C[C@@H](C)[C@]12Oc1c(Cl)c(OC)cc(OC)c1C2=O | – | inactive
CCCNCC(O)COc1ccccc1C(=O)CCc1ccccc1 (centres undefined) | 8630 nM (active) | –
CCCSc1ccc2nc(NC(=O)OC)[nH]c2c1 | 4320 nM (active) | –
CO[C@H]1C[C@@H]2CC[C@@H](C)[C@@](O)(O2)C(=O)C(=O)N2CCCC[C@@H]2C(=O)O[C@H]([C@@H](C)C[C@@H]2CC[C@H](O)[C@H](OC)C2)CC(=O)[C@H](C)C=C(C)[C@@H](O)[C@@H](OC)C(=O)[C@H](C)C[C@H](C)C=CC=CC=C1C | – | inactive
Cc1nnc(C(C)C)n1C1C[C@H]2CC[C@@H](C1)N2CC[C@H](NC(=O)C1CCC(F)(F)CC1)c1ccccc1 (some centres undefined) | – | inactive
COC(=O)Nc1nc2ccc(C(=O)c3ccccc3)cc2[nH]1 | 3430 nM (active) | –
CN(C)CCCN1c2ccccc2CCc2ccc(Cl)cc21 | 5440 nM (active) | –
CC[C@]1(O)C[C@H]2CN(CCc3c([nH]c4ccccc34)[C@@](C(=O)OC)(c3cc4c(cc3OC)N(C=O)[C@H]3[C@@](O)(C(=O)OC)[C@H](OC(C)=O)[C@]5(CC)C=CCN6CC[C@]43[C@@H]65)C2)C1 | 137 nM (active) | –
COc1cccc2c1C(=O)c1c(O)c3c(c(O)c1C2=O)C[C@@](O)(C(C)=O)C[C@H]3O[C@H]1C[C@H](N)[C@H](O)[C@H](C)O1 | 2730 nM (active) | –
CCC1=C[C@@H]2CN(C1)Cc1c([nH]c3ccccc13)[C@@](C(=O)OC)(c1cc3c(cc1OC)N(C)[C@H]1[C@@](O)(C(=O)OC)[C@H](OC(C)=O)[C@]4(CC)C=CCN5CC[C@]31[C@@H]54)C2 | 86.3 nM (active) | –
CCCCc1oc2ccc(NS(C)(=O)=O)cc2c1C(=O)c1ccc(OCCCN(CCCC)CCCC)cc1 | 2430 nM (active) | –
NCCCC(O)(P(=O)(O)O)P(=O)(O)O | – | inactive
CC[C@H]1OC(=O)[C@H](C)[C@@H](O[C@H]2C[C@@](C)(OC)[C@@H](O)[C@H](C)O2)C(C)[C@@H](O[C@@H]2O[C@H](C)C[C@H](N(C)C)[C@@H]2O)[C@](C)(OC)C[C@@H](C)C(=O)[C@H](C)[C@@H](O)[C@]1(C)O (some centres undefined) | 4850 nM (active) | –
CN(C)CCOc1ccc(/C(=C(/CCCl)c2ccccc2)c2ccccc2)cc1 | 1090 nM (active) | –
CN1CCC[C@@H]1CCO[C@](C)(c1ccccc1)c1ccc(Cl)cc1 | 1530 nM (active) | –
C[C@]12CC[C@@H]3c4ccc(O)cc4C[C@@H](CCCCCCCCCS(=O)CCCC(F)(F)C(F)(F)F)[C@H]3[C@@H]1CC[C@@H]2O (some centres undefined) | – | inactive

Reference: PubChem BioAssay AID1117313 (National Center for Advancing Translational Sciences (NCATS), 2015)
